Most compounds without a hit are left out; they make up all but 8.9% or so of the library.
ALOX12 inhib = inhibitors of human 12-lipoxygenase (ALOX12); 150,000 tested, 0.12% active; Potency, µM (titrated, usually from 57.1 µM), hits mostly inhibitors; P18054; purified 12-hLO, xylenol orange hydroperoxide absorbance; note: nearly all actives have a fitted effect of over 55% in size
Target sequence (P18054 whole entry, looked up): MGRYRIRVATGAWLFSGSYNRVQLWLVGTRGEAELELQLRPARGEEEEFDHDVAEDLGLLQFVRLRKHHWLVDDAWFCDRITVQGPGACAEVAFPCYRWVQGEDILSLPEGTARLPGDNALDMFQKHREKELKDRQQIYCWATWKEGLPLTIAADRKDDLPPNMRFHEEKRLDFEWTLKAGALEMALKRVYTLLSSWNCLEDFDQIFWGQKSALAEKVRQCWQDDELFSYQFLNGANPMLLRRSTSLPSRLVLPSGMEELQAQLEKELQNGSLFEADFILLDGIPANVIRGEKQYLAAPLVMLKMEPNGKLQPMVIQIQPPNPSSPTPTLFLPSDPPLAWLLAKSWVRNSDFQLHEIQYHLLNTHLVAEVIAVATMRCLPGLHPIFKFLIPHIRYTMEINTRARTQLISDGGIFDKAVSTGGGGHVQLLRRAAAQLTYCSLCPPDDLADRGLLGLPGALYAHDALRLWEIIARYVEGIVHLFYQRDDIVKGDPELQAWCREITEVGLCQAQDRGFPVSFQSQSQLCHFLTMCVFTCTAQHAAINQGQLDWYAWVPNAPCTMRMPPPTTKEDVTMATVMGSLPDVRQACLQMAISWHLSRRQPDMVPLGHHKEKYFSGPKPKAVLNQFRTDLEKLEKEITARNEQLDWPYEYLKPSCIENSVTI
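150 nM 12hLO, 25 mM Hepes pH 7.0 + 0.01% Triton X-100; cpd preinc 15 min RT; 40 uM arachidonic acid, 30 min RT; Fe-XO 30 min; A573/A405 ratio as read-out.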
NPSR antag = antagonists of human neuropeptide S receptor cAMP signaling; 220,000 tested, 1% active; Potency, µM (series often up to 38.3 µM), most hits filed as inhibitors; CHO-NPSR cells, cAMP TR-FRET, antagonist mode; AID 1461; note: nearly all actives have a fitted effect of over 50% in size
ALDH1A1 inh = blocks purified human ALDH1A1 activity; 220,000 tested, 7.3% active; Purified ALDH1A1, NADH fluorescence, propionaldehyde substrate; AID 1030; Potency, µM (doses to about 75.3 µM), hits mostly inhibitors; active = well fitted inhibition curve with a large enough effect, not every such curve was filed as active; inconclusive = small, poorly fitted or top-dose-only effect, or another doubt; inactive = no such curve, though single readings can be large or run the other way
IMPase Li inh = membrane-permeable IMPase blocker, potentiated with lithium; Potency, µM (highest dose often 59.4 µM), hits mostly inhibitors; 210,000 tested, 0.35% active; AID 1457; CHO-M1 cells, IP1 TR-FRET (IP-One), carbachol + lithium;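 note: IP1 builds up when IMPase is blocked and the TR-FRET signal falls; nearly all actives have a fitted effect of over 50% in size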
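Lithium-sensitised IP1 accumulation assay; M1-expressing CHO cells treated 30 min at 37C with compound. Competitive antibody detection by time-resolved FRET followed a 10 min room-temperature lysis step.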
HPGD block = blocks human HPGD enzyme activity; purified HPGD, NADH fluorescence kinetic, PGE2 substrate; Potency, µM, usual class: inhibitors; 150,000 tested, 4.3% active; active = well fitted inhibition curve with a large enough effect, not every such curve was filed as active; inconclusive = small, poorly fitted or top-dose-only effect, or another doubt; inactive = no such curve, though single readings can be large or run the other way
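20 nM HPGD preincubated 15 min at room temperature with compound in 50 mM Tris-HCl pH 8, 0.01% Tween 20. Started with 1 mM NAD+ and 30 uM prostaglandin E2; NADH fluorescence (360/450 nm) read 5 times over 30-s intervals, last minus first.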
IMPase cell inh = membrane-permeable compound that blocks inositol monophosphatase. CHO-M1 cells, IP1 accumulation, HTRF TR-FRET ratio. AID 901. 120,000 tested, under 10 active. P97697. inhibition (IP1 accumulation), % at 46.1 µM; active = well fitted curve in the direction sought with a large enough effect in the signal ratio, not every such curve was filed as active; inconclusive = small, poorly fitted or top-dose-only effect, or a change in a side signal; inactive = no such curve, though single readings can be large or run the other way; the % refers to the signal ratio;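 note: cells stimulated with carbachol in lithium chloride buffer; higher means more IMPase inhibition seen as more IP1 and lower FRET ratio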
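Seeded CHO-M1 cells were dosed with compound at up to 46 uM, stimulated with carbachol for 30 min, then lysed in IP-One detection reagents. Higher IP1 lowers the TR-FRET signal.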
Of the large screens only hits and unclear results are named; the others gave an inactive call. Unless noted, calls come from the whole dose curve; as a rule, active = well fitted curve in the direction sought with a large enough effect; inconclusive = small, poorly fitted or top-dose-only effect, or another doubt; inactive = no such curve, though single readings can be large; an effect the other way counts as inactive or inconclusive.

FC(F)(F)c1nnc(-c2ccccc2)nc1Sc1ccc(Cl)cc1	NPSR antag inconclusive
CCOC(=O)c1c(C)c(C(=O)N2CCc3ccccc3C2)c(C)n1CC	ALDH1A1 inh inconclusive, HPGD block 4.5µM
N/C(COc1cccc(Cl)c1)=N\O	none (no result: ALOX12 inhib, ALDH1A1 inh, IMPase Li inh, HPGD block, IMPase cell inh)
O=C(c1ccc(O)cc1)c1ccc(C(=O)c2ccc(O)cc2)cc1	HPGD block 22µM
CCOC(=O)c1c(-c2ccco2)csc1N	ALDH1A1 inh 20µM
O=C(O)c1ccc2c(c1)N(Cc1ccccc1)C(=O)c1ccccc1S2=O (configuration not stated)	none
N#CC1=C(N)NC(SCC(=O)c2ccc(Cl)cc2)=C(C#N)C12CCCC2	ALDH1A1 inh 28µM, HPGD block inconclusive
COc1ccc(S(=O)(=O)NCc2c(-c3ccccc3)noc2C)c(OC)c1	ALDH1A1 inh 2.51µM (no result: ALOX12 inhib, IMPase Li inh, HPGD block, IMPase cell inh)
CNC(=O)c1nnsc1S(=O)c1ccc(Cl)cc1 (configuration not stated)	ALDH1A1 inh 22.4µM (no result: ALOX12 inhib, HPGD block, IMPase cell inh)
Cc1ccc(Nc2nnns2)cc1	ALDH1A1 inh 2.5µM, HPGD block 22µM
NC(=O)c1ccc[n+](CC(=O)OCCC23CC4CC(CC(C4)C2)C3)c1	ALDH1A1 inh 25µM
O=c1c2ccccc2nc(COc2ccccc2)n1/N=C/c1cn[nH]c1-c1ccccc1	none (no result: IMPase cell inh)
CCOC(=O)CCc1c(C)nc2cc(-c3ccccc3OC)[nH]n2c1=O	ALDH1A1 inh inconclusive, HPGD block inconclusive
COc1ccc(OCc2n[nH]c(=S)n2-c2ccc(C)cc2)cc1	ALDH1A1 inh inconclusive (no result: ALOX12 inhib, HPGD block, IMPase cell inh)
CCOC(=O)c1c(-c2ccc(C)s2)csc1NC(=O)c1ccco1	NPSR antag 7.9µM, IMPase Li inh inconclusive, HPGD block inconclusive
CCOCCCNC(=O)/C(C#N)=C/c1ccc(-c2ccc(S(=O)(=O)N3CCOCC3)cc2)o1	ALDH1A1 inh inconclusive, HPGD block inconclusive (no result: IMPase cell inh)
COC(=O)c1ccc(NC2=CC(=O)CC(C)(C)C2)cc1	none
COc1ccc(N2CCN(C(=O)c3ccc(C)cc3)CC2)c([N+](=O)[O-])c1	ALDH1A1 inh 11µM (no result: IMPase cell inh)
CSc1nnc2c3ccccc3c3ccccc3c2n1	ALDH1A1 inh inconclusive
COC(=O)Cc1c(O)ccn(Cc2ccc(F)cc2)c1=O	none
O=C(O)c1ccc2c(c1)C(=O)N(Cc1ccccc1)C2=O	HPGD block 14µM
O=S(=O)(NC(=S)NC1CCCCC1)c1ccc(Br)cc1	ALDH1A1 inh 25µM (no result: ALOX12 inhib, HPGD block, IMPase cell inh)
O=c1c2c3c(sc2ncn1/N=C/c1ccco1)CCCC3	ALDH1A1 inh inconclusive
COC1(c2ccccc2)NC(=S)NN=C1c1ccccc1 (configuration not stated)	ALDH1A1 inh 0.89µM
COc1ccccc1CNC(=O)CSc1ccc(Br)cc1	HPGD block 28µM (no result: IMPase cell inh)
COc1ccc(-c2csc(N3CCN(C(=O)c4ccco4)CC3)n2)cc1	ALDH1A1 inh 28µM
Cc1cc(C(=O)CN(Cc2ccc(F)cc2)S(=O)(=O)c2ccc3c(c2)OCCO3)c(C)n1C	NPSR antag inconclusive, ALDH1A1 inh inconclusive
CCNC(=S)N1CCN(Cc2ccccc2)CC1	ALDH1A1 inh 16µM (no result: ALOX12 inhib, HPGD block, IMPase cell inh)
COc1ccccc1CNC(=O)C1CCN(C(=O)NC2CCCCC2)CC1	none (no result: ALOX12 inhib, HPGD block, IMPase cell inh)
CCOC(=O)c1cc2ccc3ccccc3c2s1	none
COc1ccc(Cl)cc1S(=O)(=O)N1CCN=C1C	none
O=C(COc1ccc(Br)cc1Br)NC(=S)N1CCCc2ccccc21	ALDH1A1 inh 11µM
COC(=O)C1=C(C)NC(=O)NC1c1ccc(-c2ccccc2Cl)o1 (configuration not stated)	ALDH1A1 inh 10µM (no result: ALOX12 inhib, HPGD block, IMPase cell inh)
NNC(=O)c1ccc(N2CCc3ccccc32)c([N+](=O)[O-])c1	ALDH1A1 inh 1.6µM (no result: ALOX12 inhib, HPGD block, IMPase cell inh)
Cc1cccc(N2CCN(C(=O)c3ccccn3)CC2C)c1 (configuration not stated)	none (no result: ALOX12 inhib, HPGD block, IMPase cell inh)
CCCOC(=O)c1ccc(Nc2cc(C)nc3ncnn23)cc1	ALDH1A1 inh inconclusive

Screening data deposited in PubChem BioAssay by National Center for Advancing Translational Sciences (NCATS).
